Screening results: PubChem, National Center for Advancing Translational Sciences (NCATS)
Most compounds without a hit are left out; they make up all but 21% or so of the library.
Shiga toxin inh = A qHTS for Small Molecule Inhibitors of Shiga Toxin | Vero cells, Shiga toxin protein synthesis inhibition reporter | inhibition, % at 38.7 µM | 9.2% of 290,000 active | AID 2315, 2010; in the data active = inhibition mostly above about 28%, no sharp cut-off; inactive = mostly below about 43%; also: 0% is about no effect
Pf growth 96h = Primary qHTS for delayed death inhibitors of the malarial parasite plastid, 96 hour incubation | 6.9% of 320,000 active | AID 504834, 2011 | Potency, µM (doses to about 28.7 µM), for inactives: at the top dose activity change, negative = inhibition, actives largely listed as inhibitors | P. falciparum luciferase reporter growth, 96 h; also: potency is read from the fitted curve at half-maximal effect; % is scaled to controls: 0 for no effect and ±100 for the full control effect
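Infected RBCs, 2% Hct / 0.05% parasitemia final; luciferase-reporter P. falciparum; cpd 96 h, 37 C, 5% CO2; luciferase detection reagent; luminescence.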
CHX counter = Cycloheximide Counterscreen for Small Molecule Inhibitors of Shiga Toxin | cell reporter, cycloheximide protein synthesis inhibition counterscreen | max response, % | 12% of 300,000 active | AID 2314, 2010; in the data active = max response mostly above about 13%, no sharp cut-off; inactive = mostly below about 14%; also: read at 38.3 µM for the half of the compounds with a filed dose; 0% is about no effect
Pf growth 48h = Primary qHTS for delayed death inhibitors of the malarial parasite plastid, 48 hour incubation; P. falciparum luciferase growth in erythrocytes, 48 h; Potency, µM (series often up to 28.7 µM), for inactives: top-dose activity change, negative = inhibition, most hits filed as inhibitors; 5.9% of 310,000 active; also: potency is read from the fitted curve at half-maximal effect; % is scaled to controls: 0 for no effect and ±100 for the full control effect
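Firefly luciferase activity from engineered P. falciparum reports growth; inhibitors lower the luminescent signal. Cultures contained 2% hematocrit erythrocytes at 0.1% final parasitemia.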
NS1 function inh = qHTS Assay for Inhibitors of Influenza NS1 Protein Function; AID 2326, 2010; Potency, µM (series often up to 46.1 µM), inactives show top-dose activity, positive = more growth; 0.4% of 270,000 active; calls by dose curve; also: potency is read from the fitted curve at half-maximal effect; actives are rising curves; nearly all actives have a fitted effect of over 50% in size
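S. cerevisiae expressing influenza A NS1, grown in glucose, washed, then diluted 1:100 into pH 6.0 -URA galactose medium with 23 nl compound. Growth recovery read as OD600; NS1-free strain serves as control.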
FBPA Giardia inh = qHTS Assay for Inhibitors of Fructose-1,6-bisphosphate Aldolase from Giardia Lamblia; A8B2U2; purified Giardia FBPA; Potency, µM (top dose mostly 59.6 µM), for inactives: at the top dose activity, negative = inhibition, hits mostly inhibitors; 0.71% of 290,000 active; AID 2451, 2010; also: potency is read from the fitted curve at half-maximal effect; % is scaled to controls: 0 for no effect and ±100 for the full control effect; nearly all actives have a fitted effect of over 55% in size
Target sequence (A8B2U2 whole entry, looked up): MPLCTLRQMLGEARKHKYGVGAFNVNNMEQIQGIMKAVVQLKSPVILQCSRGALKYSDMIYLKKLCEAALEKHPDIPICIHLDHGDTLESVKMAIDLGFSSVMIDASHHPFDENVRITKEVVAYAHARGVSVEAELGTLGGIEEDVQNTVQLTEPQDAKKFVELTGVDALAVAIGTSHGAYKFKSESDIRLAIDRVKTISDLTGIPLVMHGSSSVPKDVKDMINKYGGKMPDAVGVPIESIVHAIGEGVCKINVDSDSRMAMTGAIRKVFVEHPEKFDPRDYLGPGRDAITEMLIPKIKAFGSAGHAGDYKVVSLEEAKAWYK
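40 nM FBPA preincubated 10 min at RT with compound (up to 57.5 uM final), then substrate plus GAPDH/TPI/NAD/arsenate coupling and diaphorase/resazurin added. Fluorescence read after 20 min at RT, 525/598 nm.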
Starred values were filed as active, the others as inactive; i = inactive; ? = inconclusive; . = not tested or not shown; + = active, no number. Unless noted, calls follow the shape of the dose curve; as a rule, active = well fitted curve in the direction sought with a large enough effect; inconclusive = small, poorly fitted or top-dose-only effect, or another doubt; inactive = no such curve, though single readings can be large; an effect the other way counts as inactive or inconclusive.

SMILES	Shiga toxin inh	Pf growth 96h	CHX counter	Pf growth 48h	NS1 function inh	FBPA Giardia inh
C/C(=N/NC(=O)CNc1ccc(Cl)cc1C)c1ccc(C)cc1	-13	?	-5	22%	.	0%
COc1ccc(NC(=O)CSc2nnc(CN3CCOCC3)n2-c2ccccc2)cc1Cl	-2	?	-3	-8%	-14%	2%
O=C(NCc1cccnc1)c1ccc([N+](=O)[O-])o1	30	?	31*	4.1µM*	-2%	-15%
CN(C)c1ccc(NC(=O)c2cccc(C(=O)Nc3ccc(N(C)C)cc3)n2)cc1	+	8.3µM*	49*	?	16%	-29%
O=C(COc1ccccc1)NC1=NCCS1	95*	275%	41*	.	-6%	1%
Fc1ccccc1Cn1cc(C(=S)N2CCOCC2)c2ccccc21	2	-18%	-1	-23%	-6%	-16%
Cn1c(/C(C#N)=C/c2ccncc2)nc2ccccc21	18	7%	7	-4%	5%	0%
C=C(C(=O)OCC)C(=O)c1ccccc1	.	.	.	.	.	0%
Oc1cc(Nc2cccnc2)cc2cccnc12	.	4.1µM*	.	10µM*	.	.
O=C(CSCc1c(Cl)cccc1Cl)NCc1ccco1	2	13µM*	-1	?	3%	-3%
O=C(O)[C@H]1CCCNC1	.	.	.	.	.	7%
O=C(NCc1ccncc1)c1cccc(S(=O)(=O)Nc2ccc(SC(F)F)cc2)c1	.	9%	.	4%	.	.
COc1ccc(CC(=O)Nc2sccc2C#N)cc1S(=O)(=O)N1CCOCC1	.	-10%	.	-21%	.	.
COc1ccccc1C(=O)N=Nc1c(O)[nH]c2ccc([N+](=O)[O-])cc12	30	?	13	10µM*	.	?
Cc1ccc(S(=O)(=O)N2CCN(CCOc3c(Cl)cccc3Cl)CC2)cc1C	.	-6%	.	?	.	.
NCCNS(=O)(=O)c1ccc(N)cc1	.	.	.	.	-1%	.
COc1ccc(C(CC(=O)N2CCCC(C)C2)c2c(OC)cc(OC)c3c(-c4ccccc4)cc(=O)oc23)cc1 (stereo unspecified)	-5	12µM*	-2	9.3µM*	5%	-1%
Cc1ccc(-n2nc3c(=O)n(CCCC(=O)NCc4cccc(F)c4)nc(C)c3c2C)cc1	-7	46%	31	10µM*	-2%	7%
CCOc1ccccc1OCC(=O)Nc1nc2ccccc2[nH]1	52*	-2%	22*	6%	.	-11%
O=[N+]([O-])c1cccnc1N1CCN(c2ccccc2F)CC1	26	37%	18*	i	.	0%
Cc1cc(=O)oc2c3c(cc(OCC(=O)NCC(=O)O)c12)OC(C)(C)CC3	11	11%	6	-7%	4%	-15%
CCC(C)NC(=S)Nc1ccc(F)cc1 (stereo unspecified)	26	-4%	1	12%	2%	0%
CCn1c(CNC(=O)c2ccccc2F)cc2ccccc21	142*	2%	24*	?	9%	-4%
CC(=O)N[C@@H](CC(C)C)C(=O)N[C@@H](CCCNC(=N)N)C(=O)N[C@@H](Cc1cnc[nH]1)C(=O)N[C@@H](Cc1ccc(O)cc1)C(=O)N[C@@H](CC(C)C)C(=O)N[C@@H](CC(N)=O)C(=O)N[C@@H](CC(C)C)C(=O)N[C@@H](CC(C)C)C(=O)N[C@H](C(=O)N[C@@H](CCCNC(=N)N)C(=O)N[C@@H](CCC(N)=O)C(=O)N[C@@H](CCCNC(=N)N)C(=O)N[C@@H](Cc1ccc(O)cc1)C(N)=O)[C@@H](C)O	10	.	-3	.	.	0%
CCCCc1cc(=O)oc2cc(C)cc(OCC(=O)Nc3cccnc3)c12	-5	0.52µM*	-1	0.47µM*	-3%	.
SMILES	Shiga toxin inh	Pf growth 96h	CHX counter	Pf growth 48h	NS1 function inh	FBPA Giardia inh
O=C(NC1CC1)C1CCN(c2ccc(S(=O)(=O)N3CCOCC3)cc2)CC1	1	-5%	-1	4.1µM*	5%	2%
Cc1cccc(-c2cc3nc(C)cc(NCCCN(C)C)n3n2)c1	-12	379%	-2	10µM*	-13%	0%
Cn1cnnc1SCc1ccc(C(=O)N=Nc2c(O)n(C)c3ccccc23)cc1	-10	10µM*	9	?	-1%	5%
CCCCOc1ccc(C2=CSC3=NCCN23)cc1[N+](=O)[O-]	2	0%	-2	?	1%	22%
COc1ccccc1NC(=O)CSc1nc2ccccc2nc1N1CC(C)OC(C)C1 (stereo unspecified)	5	?	3	?	?	-14%
Cc1ccc(Nc2ncccc2C(N)=O)cc1[N+](=O)[O-]	50*	288%	39*	289%	1%	4%
Nc1nnc(N2CCCCCC2)s1	-2	31%	-3	17%	-6%	-10%
O=C(Nc1ccccc1)Nc1ccc2nnsc2c1	61*	?	36*	-44%	-53%	-6%
Cc1cnc(NC(=O)c2ccc(OCC3CCCO3)cc2)s1 (stereo unspecified)	62	263%	8	114%	-4%	-2%
Nc1nc(COc2ccc(F)cc2)nc(N2CCCCC2)n1	-10	22%	19*	22%	.	-1%
COc1cc(NC(=O)C2CC(c3ccccc3Cl)=NO2)cc(OC)c1OC (stereo unspecified)	-12	1%	-2	21%	-16%	10%
Cc1ccc(Oc2ccc(NC(=O)CCC(=O)OCC(=O)c3cccs3)cc2)cc1C	33	1%	17*	13%	-32%	5%
O=C(/C=C/c1ccc(Br)cc1)NC(=O)c1ccccc1O	46	?	32*	83%	2%	0%
Cc1cc(C)cc(NC(=O)CCN2CCOCC2)c1	-3	51%	-1	16%	17%	6%
COc1cc(C(=O)O/N=C2\C=CC(=O)C(C)=C2)cc(OC)c1OC	101*	?	71*	?	-35%	20µM*
CC(=O)c1sc(NC(=O)CCOc2ccccc2)nc1C	77*	40%	34*	73%	0%	3%
Cc1ccc2oc(=O)cc(CN3CCC(C)CC3)c2c1	-4	5.9µM*	-3	?	-10%	2%
Cc1noc(C)c1-c1nc(CS(=O)(=O)c2ccc(F)cc2)no1	9	46%	4	73%	-2%	5%
N#Cc1sc(NCc2ccccn2)nc1Cl	1	25%	-1	.	4%	-6%
COc1ccc(C(=O)Nc2ccc(N3CCOCC3)cc2)cc1S(=O)(=O)N1CCOCC1	.	9%	.	43%	.	.
COc1ccc(NC(=O)CN(C)C(=O)c2cn(-c3ccccc3)nc2-c2ccc(OC)cc2)cc1	.	?	.	13µM*	.	.
CC1CC(C)CN(CCCNC(=O)CNC(=O)Cn2ccc3ccccc3c2=O)C1 (stereo unspecified)	.	.	.	.	3%	.
COc1ccc(Cn2c(CCC(=O)N3CCN(c4ccccn4)CC3)nc3ncccc3c2=O)cc1	32	?	5	12µM*	-27%	-2%
COc1ccc(C2=NO[C@@H]3C(=O)N(C4CCCCC4)C(=O)[C@H]23)cc1OC	-6	?	-2	19%	-1%	-1%
CCOc1ccc(NC(=O)CN(C)C(=O)c2cc([N+](=O)[O-])ccc2N2CCOCC2)cc1OCC	.	-11%	.	?	.	.
N=c1c2ccccc2nnn1-c1cccc(C(F)(F)F)c1	20	?	25	13µM*	-3%	0%
